Shown are actives, neighbours in structure and some others; about 1.1% of the full set was active somewhere.
TcdB GH inh: TcdB glycohydrolase inhibitors, primary screen, biochemical, single point, plate reader; Toxin B (Clostridioides difficile), P18177; TcdB glycohydrolase enzymatic assay; inhibition, % at 9.99 µM; 0.24% of 350,000 active; AID 652162, 2013; in the data active means inhibition above about 10%
Target sequence (P18177 whole entry, looked up): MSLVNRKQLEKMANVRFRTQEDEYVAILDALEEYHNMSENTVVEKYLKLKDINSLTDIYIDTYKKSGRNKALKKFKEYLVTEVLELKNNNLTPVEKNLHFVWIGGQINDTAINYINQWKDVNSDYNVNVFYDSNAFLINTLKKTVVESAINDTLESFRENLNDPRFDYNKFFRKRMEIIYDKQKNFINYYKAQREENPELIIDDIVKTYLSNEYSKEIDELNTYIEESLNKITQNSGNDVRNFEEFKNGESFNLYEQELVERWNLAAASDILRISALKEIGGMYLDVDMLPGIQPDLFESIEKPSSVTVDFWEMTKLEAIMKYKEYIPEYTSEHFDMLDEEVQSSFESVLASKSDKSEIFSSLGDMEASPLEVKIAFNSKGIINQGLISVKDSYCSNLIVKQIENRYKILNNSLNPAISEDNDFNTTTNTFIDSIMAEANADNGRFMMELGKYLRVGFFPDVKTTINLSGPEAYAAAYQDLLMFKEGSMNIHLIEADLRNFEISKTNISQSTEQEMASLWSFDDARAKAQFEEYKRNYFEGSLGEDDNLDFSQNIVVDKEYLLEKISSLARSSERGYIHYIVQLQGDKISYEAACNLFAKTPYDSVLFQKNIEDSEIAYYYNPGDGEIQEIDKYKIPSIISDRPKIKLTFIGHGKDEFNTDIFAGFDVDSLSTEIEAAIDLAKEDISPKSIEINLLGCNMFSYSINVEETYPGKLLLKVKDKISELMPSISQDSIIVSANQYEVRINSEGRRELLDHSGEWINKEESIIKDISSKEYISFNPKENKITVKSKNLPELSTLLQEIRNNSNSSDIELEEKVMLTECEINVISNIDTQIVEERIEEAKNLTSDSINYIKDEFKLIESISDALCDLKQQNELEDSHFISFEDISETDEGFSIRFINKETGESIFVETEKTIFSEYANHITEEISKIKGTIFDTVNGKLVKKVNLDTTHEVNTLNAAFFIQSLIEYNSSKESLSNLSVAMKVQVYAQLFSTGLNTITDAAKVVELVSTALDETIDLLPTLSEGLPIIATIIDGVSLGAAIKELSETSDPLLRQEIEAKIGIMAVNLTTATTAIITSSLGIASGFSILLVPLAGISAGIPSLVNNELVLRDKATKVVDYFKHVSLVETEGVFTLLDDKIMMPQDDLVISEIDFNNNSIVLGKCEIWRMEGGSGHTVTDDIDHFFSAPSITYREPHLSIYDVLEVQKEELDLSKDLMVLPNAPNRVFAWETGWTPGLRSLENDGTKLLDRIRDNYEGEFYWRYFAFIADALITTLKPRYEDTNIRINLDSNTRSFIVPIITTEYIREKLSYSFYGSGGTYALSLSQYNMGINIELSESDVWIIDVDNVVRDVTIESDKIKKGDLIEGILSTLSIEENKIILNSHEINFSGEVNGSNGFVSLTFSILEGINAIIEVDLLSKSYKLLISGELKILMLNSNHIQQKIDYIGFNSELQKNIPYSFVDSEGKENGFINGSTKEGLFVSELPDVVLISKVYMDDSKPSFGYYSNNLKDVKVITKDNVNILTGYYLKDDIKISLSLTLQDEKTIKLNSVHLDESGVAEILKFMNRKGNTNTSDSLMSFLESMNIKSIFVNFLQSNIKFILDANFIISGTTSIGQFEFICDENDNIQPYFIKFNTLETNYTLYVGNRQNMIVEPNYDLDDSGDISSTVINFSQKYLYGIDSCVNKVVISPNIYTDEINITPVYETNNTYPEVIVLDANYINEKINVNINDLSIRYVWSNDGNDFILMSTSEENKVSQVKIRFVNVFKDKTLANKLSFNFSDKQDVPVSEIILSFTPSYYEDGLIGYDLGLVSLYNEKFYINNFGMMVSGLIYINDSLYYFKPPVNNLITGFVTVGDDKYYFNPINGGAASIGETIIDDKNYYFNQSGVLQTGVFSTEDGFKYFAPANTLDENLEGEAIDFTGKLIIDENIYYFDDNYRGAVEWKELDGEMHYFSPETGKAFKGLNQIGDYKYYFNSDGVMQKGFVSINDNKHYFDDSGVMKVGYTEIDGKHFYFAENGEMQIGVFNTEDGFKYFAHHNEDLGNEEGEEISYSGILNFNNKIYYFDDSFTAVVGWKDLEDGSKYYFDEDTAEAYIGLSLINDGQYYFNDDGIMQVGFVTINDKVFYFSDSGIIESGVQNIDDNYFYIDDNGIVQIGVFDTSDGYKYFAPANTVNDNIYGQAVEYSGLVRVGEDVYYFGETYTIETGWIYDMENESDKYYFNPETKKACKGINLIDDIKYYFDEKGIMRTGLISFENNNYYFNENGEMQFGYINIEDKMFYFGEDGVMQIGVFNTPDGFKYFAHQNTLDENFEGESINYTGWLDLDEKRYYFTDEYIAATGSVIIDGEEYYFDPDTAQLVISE
PrP 5UTR inh: inhibition of PrP 5' UTR reporter expression; cell-based PrP 5' UTR mRNA reporter, plate reader; inhibition, % (no concentration beside the values); 0.35% of 340,000 active; AID 488862, 2010; in the data active means inhibition above about 52%
FadD28 binding: inhibitors of FadD28 bisubstrate probe binding, primary screen, biochemical, fluorescence polarization, single point; Mycobacterium tuberculosis FadD28 fatty-acid-AMP ligase; inhibition, % at 12.5 µM; 0.22% of 360,000 active; AID 588549, 2011; in the data active means inhibition above about 8.5%, passing the limit was not always enough
PfHsp40 yeast: rescue of yeast from PfHsp40 toxicity, primary screen, S. cerevisiae, ATP luminescence; S. cerevisiae expressing PfHsp40, growth rescue; growth rescue, % at 12.5 µM; 0.68% of 340,000 active; AID 504582, 2011; in the data active means growth rescue above about 28%, passing the limit was not always enough;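 further: yeast W303a lacking pdr1 and pdr3 grown in galactose medium; growth measured after three days at 30 °C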
BioA inh: M. tuberculosis BioA enzyme inhibitors, primary screen, biochemical, plate reader, single point, HTS; inhibition, % at 9.99 µM; AID 602481, 2012; purified M. tuberculosis BioA enzyme; 7,8-diaminopelargonic acid synthase BioA (Mycobacterium tuberculosis); 0.096% of 360,000 active; in the data active means inhibition above about 40%
PrP 5UTR single: prion 5' UTR mRNA inhibition, cherry-pick retest; shares compounds with PrP 5UTR inh; cell-based prion protein 5' UTR reporter, plate reader; inhibition, % at 2.5 µM; 48% of 1,100 active; in the data active means inhibition above about 54%
Each line names hits and unclear results; the compound was inactive in the other large screens (follow-up assays come after a bar, where shown); ! = a repeat was not active.

CC(C)(C)c1ccc(/C=N/Nc2cccc(C(=O)O)c2)cc1	PrP 5UTR inh 60.0 (no result: BioA inh) | PrP 5UTR single 53.9
CCCNC(=O)N1C[C@@H](O)COC[C@H]2O[C@H](CC(=O)N[C@@H]3CCN(Cc4ccccc4)C3)CC[C@@H]21	none (no result: PrP 5UTR inh, FadD28 binding, PfHsp40 yeast)
O=C(O)c1cccc(N/N=C/c2ccc(-c3ccccc3)cc2)c1	none (no result: BioA inh)
CN1CCN(C(=O)C[C@@H]2CC[C@@H]3[C@H](COc4ccc(NC(=O)c5ccc(F)c(F)c5)cc4C(=O)N3C)O2)CC1	none (no result: PrP 5UTR inh, FadD28 binding, PfHsp40 yeast)
O=C(NC(=O)c1ccccc1)Nc1ccccn1	PrP 5UTR inh 75.0 | PrP 5UTR single 76.1
Cc1ccc(-c2nc(-c3ccccn3)no2)cc1Cl	PrP 5UTR inh 71.5 (no result: TcdB GH inh) | PrP 5UTR single 64.1
Cc1cc(C(=O)COC(=O)c2ccccc2NCCO)c(C)n1CC1CCCO1 (centres undefined)	none
COc1ccc(S(=O)(=O)N(C)C[C@@H]2OCCCC[C@@H](C)Oc3ccc(NS(=O)(=O)c4ccc(C)cc4)cc3C(=O)N([C@@H](C)CO)C[C@@H]2C)cc1	none (no result: PrP 5UTR inh, FadD28 binding, PfHsp40 yeast)
CCOc1ncccc1C(=O)N1CCN(c2cccc(C)c2C)CC1	PrP 5UTR inh 70.0 (no result: BioA inh) | PrP 5UTR single 85.7
Cc1ccc(-c2nc(-c3ccccn3)no2)cc1	PrP 5UTR inh 86.4 (no result: TcdB GH inh) | PrP 5UTR single 91.2
COc1cc(Nc2cc(C)n(-c3cc(OC)cc(OC)c3)c(=O)c2)cc(OC)c1	none (no result: PrP 5UTR inh, FadD28 binding, PfHsp40 yeast, BioA inh)
Cn1c(O)c(/C=N/NC(=O)c2cc3ccccc3cc2O)c2ccccc21	FadD28 binding inconclusive
CCC(=O)Nc1ccc2c(c1)C(=O)N(C)[C@@H]1CC[C@H](CC(=O)NCC3CC3)O[C@H]1CO2	none (no result: PrP 5UTR inh, FadD28 binding, PfHsp40 yeast)
COc1cccc(-c2ccc([C@H]3[C@@H](CO)N4C(=O)CN(C(=O)c5ccncc5)C[C@@H]34)cc2)c1	none (no result: PrP 5UTR inh, FadD28 binding, PfHsp40 yeast, BioA inh)
COc1ccccc1CNC(=O)CCCc1cn(C)c2ccccc12	none
Cc1cc(C(=O)COC(=O)c2ccccc2O)c(C)n1Cc1cccs1	PrP 5UTR inh 90.9 (no result: TcdB GH inh) | PrP 5UTR single 80.0
CC1CC2C(C(O)CC3(C)C2CCC3(O)C(=O)CO)C2(C)C=CC(=O)C=C12 (centres undefined)	none (no result: BioA inh)
CC1=C(C(=O)Nc2ccc(CC(=O)NCc3ccc(OC(C)C)cc3)cc2)SCCO1	PrP 5UTR inh 71.6 | PrP 5UTR single 86.6
COc1ccc(OC)c(S(=O)(=O)N2Cc3ccccc3CC2C(=O)Nc2nccs2)c1 (centres undefined)	PrP 5UTR inh 68.7 (no result: TcdB GH inh) | PrP 5UTR single inactive
C[C@@H]1CN([C@@H](C)CO)S(=O)(=O)c2ccc(C#CCC3CCCC3)cc2O[C@@H]1CN(C)C(=O)CN(C)C	none (no result: PrP 5UTR inh, FadD28 binding, PfHsp40 yeast)
CC(=O)c1cccc(NC(=O)CSc2ccc(-c3ccccn3)nn2)c1	none
CC/C=C/CC(=O)N[C@@H](c1ccccc1)[C@@H](O)C(=O)O[C@H]1C[C@@]2(O)[C@@H](OC(=O)c3ccccc3)C3[C@](C)(C(=O)[C@H](OC(C)=O)C(=C1C)C2(C)C)[C@@H](O)C[C@H]1OC[C@@]31OC(C)=O (some centres undefined)	PrP 5UTR inh 59.2 (no result: FadD28 binding) | PrP 5UTR single 85.0
C[C@@H]1O[C@@H](O[C@H]2C[C@@H](O)[C@]3(CO)[C@H]4[C@H](O)C[C@]5(C)[C@@H](C6=CC(=O)OC6)CC[C@]5(O)[C@@H]4CC[C@]3(O)C2)[C@H](O)[C@H](O)[C@H]1O	PrP 5UTR inh 92.0 (no result: TcdB GH inh) | PrP 5UTR single 90.3
NC(Cc1ccc(O)cc1)c1cn([C@@H](CCC(=O)O)C(=O)N2CCNCC2)nn1 (some centres undefined)	PrP 5UTR inh 64.0 | PrP 5UTR single inactive
COCCn1c(C)cc(C(=O)COC(=O)c2cccnc2SC)c1C	none (no result: BioA inh)
NCCCS(=O)(=O)O	PrP 5UTR inh 73.6! | PrP 5UTR single inactive
C/C(=N\NC(=O)c1ccccc1NC(=O)c1ccc(Cl)cc1)c1ccncc1	PrP 5UTR inh 75.8 (no result: BioA inh) | PrP 5UTR single 70.0
Cc1noc(C)c1NC(=O)Nc1cccc2c1O[C@@H](CN(C)C(=O)Nc1ccc(F)cc1)[C@H](C)CN([C@@H](C)CO)C2=O	none (no result: TcdB GH inh, PrP 5UTR inh, FadD28 binding, PfHsp40 yeast)
CC[C@H](C)NC(=O)CCCCCn1c(=S)[nH]c2c([nH]c3ccc(OC)cc32)c1=O	PrP 5UTR inh 66.2 (no result: BioA inh) | PrP 5UTR single inactive
COc1ccccc1CNC(=O)CCc1cn(C)c2ccccc12	PrP 5UTR inh 66.2 | PrP 5UTR single inactive
C[C@H](CO)N1C[C@H](C)[C@H](CN(C)C(=O)c2ccccc2)Oc2cc(C3=CCCC3)ccc2S1(=O)=O	none (no result: PrP 5UTR inh, FadD28 binding, PfHsp40 yeast)
O=C(CN1C(=O)NC2(CCc3ccccc32)C1=O)c1ccc(Br)cc1 (centres undefined)	none
CC(C)OCCCNC(=O)Cc1ccc(Br)cc1	PrP 5UTR inh 82.9 (no result: TcdB GH inh, BioA inh) | PrP 5UTR single inactive
O=C(Nc1ccc(N2CCCCC2)cc1)c1ccccn1	PrP 5UTR inh 92.6 (no result: TcdB GH inh, BioA inh) | PrP 5UTR single 89.6
CCCN(CCC)C(=O)c1ccc2c(=O)n(Cc3ccco3)c(=S)[nH]c2c1	PrP 5UTR inh 82.8 (no result: BioA inh) | PrP 5UTR single inactive
C[C@@H]1CN([C@H](C)CO)C(=O)Cc2cc(NC(=O)CCC(F)(F)F)ccc2O[C@H]1CN(C)CC1CCCCC1	none (no result: PrP 5UTR inh, FadD28 binding, PfHsp40 yeast)
C[C@H](CO)N1C[C@H](C)[C@@H](CN(C)Cc2ccncc2)OCCCC[C@H](C)Oc2ccc(NC(=O)Cc3ccccc3)cc2C1=O	none (no result: PrP 5UTR inh, FadD28 binding, PfHsp40 yeast)
O=C([C@H]1[C@H](CO)[C@H]2Cn3c(cccc3=O)[C@@H]1N2CC1CC1)N1CCc2ccccc2C1	none (no result: PrP 5UTR inh, FadD28 binding, PfHsp40 yeast)
CCS(=O)(=O)Nc1ccc2c(c1)C(=O)N(C)[C@@H]1CC[C@@H](CC(=O)N3CCOCC3)O[C@@H]1CO2	none (no result: PrP 5UTR inh, FadD28 binding, PfHsp40 yeast)
CN1CCN(C(=O)c2ccc3c(=O)n(Cc4ccco4)c(=S)[nH]c3c2)CC1	none (no result: TcdB GH inh)
CC(=O)OC1CC(OC2C(O)CC(OC3C(O)CC(OC4CCC5(C)C(CCC6C5CCC5(C)C(C7=CC(=O)OC7)C(O)CC65O)C4)OC3C)OC2C)OC(C)C1OC1OC(CO)C(O)C(O)C1O (centres undefined)	PrP 5UTR inh 94.4 (no result: BioA inh) | PrP 5UTR single 67.6
COc1ccc(CN(C)C[C@@H]2OCCCC[C@H](C)Oc3ccc(NS(=O)(=O)c4ccc(Cl)cc4)cc3C(=O)N([C@@H](C)CO)C[C@H]2C)cc1	none (no result: PrP 5UTR inh, FadD28 binding, PfHsp40 yeast)
COc1ccc(C(=O)NC(=O)Nc2cc(C)ccn2)cc1	PrP 5UTR inh 61.0 | PrP 5UTR single 64.0
COc1cccc(NC(=O)CSc2nnc(-c3cc(C)n(-c4ccccc4)c3C)o2)c1	PrP 5UTR inh 56.9 (no result: TcdB GH inh) | PrP 5UTR single inactive
C[C@H]1O[C@@H](OC2CC[C@]3(C=O)[C@H]4CC[C@]5(C)[C@@H](C6=CC(=O)OC6)CC[C@]5(O)[C@@H]4CC[C@]3(O)C2)CC2OC(C)(C)OC21 (some centres undefined)	PrP 5UTR inh 84.1 (no result: BioA inh) | PrP 5UTR single 85.0
COc1ccc(C(NC(=O)c2cccnc2)c2cc(Cl)c3cccnc3c2O)cc1OC (centres undefined)	PrP 5UTR inh 88.7, PfHsp40 yeast inconclusive (no result: TcdB GH inh) | PrP 5UTR single inactive
